Holding throughout (experiment): NCI-60 one-dose screen, 48 h (100 = growth as untreated, 0 = no growth, -100 = all killed)
What all share (conditions): 10 µM unless noted

For assay [1], the system named is SK-MEL-2 melanoma.
The test system of assay [2] is EKVX NSCLC.
Assay [3] concerns UO-31 renal.
Assay [4] relates to TK-10 renal.
The test system of assay [5] is ACHN renal.
The subject of assay [6] is CAKI-1 renal.
For assay [7], the system named is A498 renal.
The subject of assay [8] is CCRF-CEM leukemia.
Assay [9] deals with MOLT-4 leukemia.
The test system of assay [10] is SR leukemia.
Assay [11] relates to RPMI-8226 leukemia.
For assay [12], the system named is OVCAR-8 ovarian.
Assay [13] relates to OVCAR-5 ovarian.
Assay [14] concerns OVCAR-4 ovarian.
Assay [15] deals with SK-OV-3 ovarian.
For assay [16], the system named is IGROV1 ovarian.
For assay [17], the system named is OVCAR-3 ovarian.
In assay [18] the test system is HS 578T breast.
Assay [19] deals with NCI/ADR-RES ovarian.

The panel holds about 83,000 compounds, 20% with a hit somewhere; the sample as a whole holds those more often.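 Plates (96-well) were seeded with cells, treated with compound at one concentration, and incubated for 48 hours before percent growth was determined.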 A number with no mark means an inactive call. Calls of active or inactive are those of the source. How the source made its calls: active means growth percent below 10; inactive means the rest.

The values that follow come from PubChem BioAssay (NCI).

For `COc1ccc(-c2nnc(SCC(=O)c3ccc(Cl)cc3)o2)cc1`, the growth in [1] is 104%; in assay [2] it was 101%; in [3], 99.8%; in assay [4] it was 95.9%; in assay [5] it was 102%; in [6], 98.1%. Further, the growth in assay [7] was 100%; in assay [8], 114%; in [9], 109%; in assay [10], 105%; in assay [11], 101%; in assay [12], 99%. The growth in assay [13] is 93.3%; in assay [14], 98%; in [15], 104%; in assay [16] it was 105%; in assay [17], 103%; in [18] it was 109%. Further, the growth in assay [19] was 95.6%.

For `COc1ccc(CN2c3ccccc3Sc3ccccc32)cc1O`, the growth is 8.98% (active) in assay [1]; 36.7% in [2]; 24.4% in assay [3]; 58.3% in [4]; 41.7% in [5]; 36.2% in assay [6]. Further, the growth in assay [7] is 76.4%; in assay [8], 8.29% (active); in [9], 18.4%; in assay [10], 16.1%; in [11], 24.4%; in assay [12], 22.1%. The growth was 86% in assay [13]; 45.7% in assay [14]; 29.1% in [15]; 30.2% in assay [16]; 7.47% (active) in assay [17]; 33% in [18]. For the same compound, in assay [19], the growth was 18.5%.

For `COc1cc2c(cc1O)CC[C@@H]1[C@@H]2CC[C@]2(C)[C@@H](OCCN(C)C)CC[C@@H]12`, the growth was 25.8% in assay [1]; 65.2% in assay [2]; 72.3% in assay [3]; 85.1% in [4]; 57.9% in [5]; 75.3% in assay [6]. The growth in assay [8] is 10.3%; in assay [9] it was 33.9%; in [10] it was -11.6% (active); in assay [11] it was 5.96% (active); in assay [12], 65.6%; in assay [13], 78.8%. Further, the growth is 47% in assay [14]; 63% in [15]; 73.4% in assay [16]; 12.5% in [17]; 27% in [18]; 17.9% in assay [19].

In the case of `O=c1oc2c(C(F)(F)F)cccc2cc1-c1csc(Nc2ccc(OCCF)cc2)n1`, the growth is 18% in [1]; 38% in [2]; 40.3% in assay [3]; 59.7% in assay [4]; 23.2% in assay [5]; 12.2% in assay [6]. In addition, the growth in [7] is -9.67% (active); in assay [8] it was 5.28% (active); in [9], 15.8%; in assay [10], 6.43% (active); in [11], 15.9%; in [12], 4.22% (active). The growth in [13] was 67.5%; in assay [14] it was 40.4%; in assay [15], 15.1%; in [16], 21.4%; in assay [18], 22.7%; in [19], 17.5%.

In the case of `COc1ccc(CN2c3ccccc3Oc3ccccc32)cc1O`, the growth in assay [1] is -6.69% (active); in assay [2], 35%; in [3], 32.5%; in assay [4], 64.4%; in [5], 36.1%; in assay [6] it was 39.4%. The growth was 12.5% in assay [8]; 24.9% in assay [9]; 17.4% in [10]; 14.1% in [11]; 35.6% in assay [12]; 91.5% in assay [13]. For the same compound, the growth in assay [14] is 55.1%; in assay [15] it was 31.3%; in assay [16], 45.3%; in assay [17], 18.6%; in assay [18] it was 31.1%; in assay [19], 25.2%.

For `NC(=NCCCOc1ccc(Cl)cc1)Nc1ccc(Cl)cc1`, the growth in [1] is 24.1%; in [2], 44.4%; in assay [3] it was 37%; in assay [4], 45.8%; in assay [5], 2.74% (active); in [6], 19.3%. The growth in assay [7] was -12% (active); in [8], 6.02% (active); in [9], 4.83% (active); in [10], 4.92% (active); in assay [11], 15.1%; in [12], 60.4%. Besides, the growth in assay [13] was 30.5%; in assay [14], 26.4%; in assay [15] it was 69.2%; in assay [16] it was 8.71% (active); in [17], 54.3%; in assay [18], 41.5%. Also, the growth in assay [19] was 53.1%.

`C=C1C(=O)O[C@H]2[C@H]1CC/C(COC(=O)NCc1ccc(OC)c(OC)c1)=C\CC[C@@]1(C)O[C@@H]21`: the growth in assay [1] is 85.1%; in assay [2] it was 65.9%; in assay [3], 56.7%; in [4], 50.9%; in [5], 6.25% (active); in assay [6] it was 32.9%. Further, the growth in assay [8] was -7.86% (active); in [9], 39.4%; in [10], 6.13% (active); in assay [11], 25.1%; in assay [12], 47.9%; in [13], 85.1%. The growth was 42.3% in [14]; 101% in [15]; 61% in assay [16]; 19.9% in [17]; 86.2% in assay [18]; 93.9% in [19].

As for `O=C1/C(=C/c2ccc(OCCCOc3ccc(Cl)cc3)cc2)N=C2SCCCN12`, the growth in assay [1] is 98.4%; in [2] it was 47.6%; in assay [3] it was 70.9%; in assay [4], 72.7%; in assay [5] it was 74.5%; in [6] it was 71.6%. In addition, the growth in [7] was 96.5%; in assay [8], 69.5%; in [9], 62.1%; in assay [10] it was 67.5%; in [11], 45.6%; in assay [12], 65.9%. The growth in [13] was 102%; in assay [14] it was 49.2%; in assay [15] it was 105%; in [16], 97.8%; in [17], 71.3%; in assay [18] it was 107%. The growth in assay [19] was 67.4%.
